FEN1 inhibitor – blocks human flap endonuclease 1; P39748; Recombinant FEN1 flap cleavage, fluorescence, 15 min; Potency, µM (highest dose often 114 µM), inactives show at the highest dose activity change, negative = inhibition, usual class: inhibitors; 390,000 tested, 0.35% active; AID 588795; also: potency is read from the fitted curve at half-maximal effect; % is scaled to controls: 0 for no effect and ±100 for the full control effect; nearly all actives have a fitted effect of over 65% in size
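Quantitative HTS format: each compound was titrated, incubated with 10 nM nuclease for 15 min at room temperature, then challenged with flap substrate at 50 nM final. Signal change over 15 min gave concentration–effect curves.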
PI5P4Ka inh – blocks human PI5P4K alpha kinase activity; P48426; PI5P4Kalpha enzyme, ADP-Glo luminescence, 60 min; hits give low values; max response, %; 330,000 tested, 1.2% active; AID 652105; active = max response of -50% or lower; inconclusive = between -30% and -50%; inactive = -30% or higher; also: value at the top dose of about 77 µM; % is scaled to controls: 0 for no effect and ±100 for the full control effect
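Enzyme plus substrate dispensed, test compounds pinned in, then ATP (5 microM final) added. After 60 min at RT, ADP-Glo reagent 1 for 45 min and reagent 2 for 30 min preceded luminescence imaging.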
Pol eta inh – DNA polymerase eta (human) inhibition. Potency, µM (series often up to 114 µM), inactives show at the highest dose activity change, negative = inhibition, hits mostly inhibitors. 390,000 tested, 1.2% active. recombinant Pol eta, fluorescent DNA replication assay. Q9Y253; also: potency is read from the fitted curve at half-maximal effect; % is scaled to controls: 0 for no effect and ±100 for the full control effect
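Pol eta (10 nM) was preincubated with compounds for 15 min at room temperature, after which fluorescent replication substrate (50 nM final) was added to start the reaction. Fluorescence was read kinetically at 0 and 10 min.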
POLB inh – blocks human DNA polymerase beta activity; P06746; Pol beta primer extension/strand displacement, fluorescence kinetic; Potency, µM (titrated, usually from 114 µM), for the others: at the highest dose activity change, negative = inhibition, hits mostly inhibitors; 340,000 tested, 1.3% active; also: potency is read from the fitted curve at half-maximal effect; % is scaled to controls: 0 for no effect and ±100 for the full control effect
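10 nM enzyme + cpd, 15 min RT; start with substrate 50 nM final; read 0 min and after 10 min RT. Corrected, normalized data; 4-parameter Hill curve fit.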
POLI inh – DNA polymerase iota (human) inhibition; Q9UNA4; Pol iota fluorescent replication assay, 10 min; Potency, µM (titrated, usually from 115 µM), inactives show at the top dose activity, negative = inhibition, usual class: inhibitors; 390,000 tested, 1% active; also: potency is read from the fitted curve at half-maximal effect
Target sequence (Q9UNA4 whole entry, looked up): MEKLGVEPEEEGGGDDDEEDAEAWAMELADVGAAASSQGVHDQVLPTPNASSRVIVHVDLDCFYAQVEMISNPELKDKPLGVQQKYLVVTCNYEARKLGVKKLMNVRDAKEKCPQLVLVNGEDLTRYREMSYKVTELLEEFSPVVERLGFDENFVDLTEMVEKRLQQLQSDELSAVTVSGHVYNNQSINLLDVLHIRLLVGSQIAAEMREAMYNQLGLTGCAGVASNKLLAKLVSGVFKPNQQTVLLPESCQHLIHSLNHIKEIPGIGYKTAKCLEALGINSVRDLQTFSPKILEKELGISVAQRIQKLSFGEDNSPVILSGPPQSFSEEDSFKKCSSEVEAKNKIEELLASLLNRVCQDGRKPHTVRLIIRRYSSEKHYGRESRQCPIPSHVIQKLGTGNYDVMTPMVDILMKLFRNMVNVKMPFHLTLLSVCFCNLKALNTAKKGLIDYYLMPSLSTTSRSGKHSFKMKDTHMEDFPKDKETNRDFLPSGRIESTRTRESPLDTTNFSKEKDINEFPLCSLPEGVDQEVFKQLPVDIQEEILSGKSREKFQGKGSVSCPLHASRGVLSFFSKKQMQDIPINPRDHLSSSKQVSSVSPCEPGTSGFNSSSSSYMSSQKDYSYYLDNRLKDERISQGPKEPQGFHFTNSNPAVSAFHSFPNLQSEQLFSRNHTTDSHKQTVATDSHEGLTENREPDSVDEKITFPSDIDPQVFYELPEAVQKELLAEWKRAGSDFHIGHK
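Fluorescent replication assay read twice, at 0 min and 10 min after adding 50 nM (final) substrate. Enzyme (10 nM) and compounds were first incubated 15 min at room temperature; enzyme-free buffer wells were negative controls.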
Pol kappa inh – blocks human DNA polymerase kappa activity; Potency, µM (top dose mostly 107 µM), without a hit: at the top dose activity, negative = inhibition, actives largely listed as inhibitors; 400,000 tested, 0.53% active; Q9UBT6; AID 588579; purified Pol kappa, fluorescent DNA synthesis assay, 10 min; also: potency is read from the fitted curve at half-maximal effect; % is scaled to controls: 0 for no effect and ±100 for the full control effect
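Pol kappa 10 nM + cpd, 15 min RT; start w/ substrate 50 nM final; fluorescence kinetic read, 0 and 10 min. Neg ctrl: buffer, no enzyme.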
The depositor's hits bear a star; [ ] = another dose, or the depositor's remark. Most compounds without a hit are left out; they make up all but 2.8% or so of the library. Unless noted, calls follow the shape of the dose curve; as a rule, active = well fitted curve in the direction sought with a large enough effect; inconclusive = small, poorly fitted or top-dose-only effect, or another doubt; inactive = no such curve, though single readings can be large; an effect the other way counts as inactive or inconclusive.

CC(C)(C)n1ncc2c(=O)n(Cc3cc(C(F)(F)F)ccc3Cl)cnc21 was read as FEN1 inhibitor -26%, POLI inh 15% and Pol kappa inh -8%.
For COC(=O)c1ccc(/C=C/C(=O)OCC(=O)Nc2ncc(Cl)cc2Cl)cc1 the results were FEN1 inhibitor -3%, PI5P4Ka inh -10, Pol eta inh -9%, POLI inh 46% and Pol kappa inh 7%.
O=C(O)CCc1ccc(-c2ccc(F)cc2)n1Cc1ccco1 was read as FEN1 inhibitor -2%, Pol eta inh -10%, POLB inh -24%, POLI inh -15% and Pol kappa inh -12%.
Screening COc1ccc(C(=O)NC(C(=O)OCC(=O)Nc2sccc2C(N)=O)C(C)C)cc1 (stereo unspecified) returned FEN1 inhibitor 19%, PI5P4Ka inh -13, Pol eta inh 89µM*, POLI inh inconclusive and Pol kappa inh -30%.
Cc1nc2ccc(NC(=S)NCCCO)cc2nc1C was read as FEN1 inhibitor -1%, PI5P4Ka inh 0, Pol eta inh inconclusive, POLB inh 0%, POLI inh 18µM* and Pol kappa inh -14%.
For CCc1ccc(NS(=O)(=O)c2ccc3[nH]cc(C(=O)N4CCc5ccccc54)c(=O)c3c2)cc1 the results were FEN1 inhibitor -18%, PI5P4Ka inh -22, Pol eta inh inconclusive, POLB inh 18µM*, POLI inh -65% and Pol kappa inh inconclusive.
Cc1cccc(-c2ncc(CN3CCN(CC(C)C)C(CCO)C3)cn2)c1 (stereo unspecified) was read as FEN1 inhibitor -10%, PI5P4Ka inh 11, Pol eta inh -24%, POLB inh 19%, POLI inh 175% and Pol kappa inh -1%.
`CCOc1ccc(CCNC(=O)c2nnn(CC(=O)Nc3ccc(C)cc3)c2N)cc1OCC` gave FEN1 inhibitor -7%, PI5P4Ka inh -1, Pol eta inh -1%, POLB inh 25µM*, POLI inh inconclusive and Pol kappa inh inconclusive.
Cc1ccc(C2(SCC(N)C(=O)O)c3ccccc3-c3ccccc32)cc1 (stereo unspecified) was read as FEN1 inhibitor 13%, PI5P4Ka inh -19, Pol eta inh 22µM*, POLI inh inconclusive and Pol kappa inh inconclusive.
Screening Cc1nc2c(C(=O)NCCc3ccc(Cl)cc3)c[nH]n2c(=O)c1Cc1ccccc1F returned FEN1 inhibitor inconclusive, Pol eta inh inconclusive, POLB inh inconclusive, POLI inh 71µM* and Pol kappa inh -13%.
COc1cc(N=c2ssnc2Cl)cc(OC)c1OC was read as FEN1 inhibitor -6%, PI5P4Ka inh -69*, Pol eta inh -11%, POLB inh 10%, POLI inh inconclusive and Pol kappa inh -6%.
CC(=O)Nc1ccc(S(=O)(=O)Nc2cc([N+](=O)[O-])ccc2C)cc1 was read as FEN1 inhibitor -5%, PI5P4Ka inh -26, Pol eta inh -1%, POLB inh 11%, POLI inh 42% and Pol kappa inh -3%.
CC(C)n1c(=O)[nH]c2ccccc21 was read as FEN1 inhibitor 5%, Pol eta inh -12%, POLB inh 36%, POLI inh 19% and Pol kappa inh -5%.
Screening CCOc1ccc(N(C)c2ccc(/C=C3/SC(=S)NC3=O)cc2)cc1 returned FEN1 inhibitor inconclusive, PI5P4Ka inh -55*, Pol eta inh -25%, POLB inh inconclusive, POLI inh inconclusive and Pol kappa inh -39%.

Screens deposited in PubChem by National Center for Advancing Translational Sciences (NCATS).
